Consider 5 compounds from PubChem BioAssay.

Experiment [1] can be described thus: rapamycin-like changes in RPL19A-GFP expression – cell-based, S. cerevisiae, multiplex flow cytometry, primary screen (AID 1862; in the data active = percent of DMSO control GFP below about 86%;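 note: lower values mimic rapamycin by blocking the RPL19A rise seen in DMSO cells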). The conditions noted are these: S. cerevisiae RPL19A-GFP strain, flow cytometry fluorescence, 3 h; at 10 µM; stronger effect = lower value. For orientation: Flow cytometry measures light scatter and fluorescence of single cells or particles in a stream.

A short description of experiment [2]: TOR pathway GLN3 branch reporter MEP2-GFP changes – S. cerevisiae, multiplex flow cytometry, primary screen (AID 1867;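 active = GFP response, as percent of the DMSO control, above the screen-wide mean plus 3 SD, about 139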;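 note: median GFP channel fluorescence of barcode-gated MEP2-GFP cells measured by flow cytometry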). The following applies: S. cerevisiae MEP2-GFP strain, 3 h, at 10 µM, stronger effect = higher value, 100% means same as DMSO wells.
The nature of experiment [3]: TOR pathway RTG branch CIT2 reporter changes – S. cerevisiae, GFP fusion, multiplex flow cytometry, primary screen (AID 1870;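 active = percent response above a set limit, the screen-wide mean plus 3 SD, cut at about 130% in these data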;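 note: barcoded CIT2-GFP strain pooled with four other GFP strains with rapamycin as positive control; median GFP fluorescence per well over plate mean of DMSO wells so 100% = DMSO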). The following applies: S. cerevisiae CIT2-GFP expression, 3 h, at 10 µM, stronger effect = higher value.
Experiment [4] in a line: TOR pathway LAP4-GFP level changes – S. cerevisiae, multiplex flow cytometry, primary screen (AID 1873;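 active = GFP signal, as percent of the solvent control, above the screen mean plus 3 SD, about 149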). The following applies: S. cerevisiae LAP4-GFP expression, 3 h, at 10 µM, stronger effect = higher value.
Experiment [5] in a line: yeast AGP1-GFP level changes, GLN3 branch – cell-based, multiplex flow cytometry, S. cerevisiae, primary screen (AID 1887;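 active = GFP signal above the screen-wide mean plus 3 SD, that is over about 124.5% of the solvent control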;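 note: AGP1-GFP fusion strain of S. cerevisiae within a five-strain barcoded multiplex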). The conditions noted are these: 3 h, at 10 µM, stronger effect = higher value.
The nature of experiment [6]: reduced mouse 2C T cell binding to pMHC/ICAM-1 vesicles – MLPCN validation set, flow cytometry, LFA-1/ICAM-1 modulator project, pilot screen (AID 2523;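 active = response below a set limit, under 55% cells CD8-positive and vesicle-bound, and CD8 cells' 90th-percentile brightness under 279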;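 for vesicle binding response: mean PE anti-B7-1 fluorescence of CD8+ cells relative to row control; 100% = QL9-loaded vesicles with DMSO vehicle in the same plate row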). The conditions noted are these: 2C mouse CD8+ T cells, at 7 µM, stronger effect = lower value; double positive events: measured here: CD8+/vesicle+ event percentage.
Experiment [7] has as its target Integrin beta-1 (Homo sapiens) + Integrin alpha-4 (Homo sapiens) (UniProt P13612+P05556). As to the kind of experiment: alpha4beta1 integrin LIBS antibody binding reduction – U937 cells, HUTS-21 mAb, flow cytometry, validation set, VLA-4 allosteric modulator project, pilot screen (AID 2674;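 active = inhibition above 50%, about 3 SD of the validation set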;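 note: antibody binding induced by the VLA-4 ligand LDV present at three times its Kd; 0% = LDV ligand with antibody and no compound and 100% = antibody without LDV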). The following applies: HUTS-21 LIBS mAb binding, at 6.7 µM, stronger effect = higher value, binding induced by LDV ligand.

Experiment [8] is described as follows: calorie-restriction mimetic ROS inhibitors, yeast – validation compound set, pilot screen (AID 2706;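 active = superoxide response below 65% of plate, a cut near 3 SD across the whole screen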;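 note: yeast exposed to compound for one week at 30 degrees C before staining; 100% = mean of all compound wells on the same plate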). The conditions noted are these: S. cerevisiae aging, superoxide DHE fluorescence; at 10 µM, stronger effect = lower value.
For experiment [9], the target named is Beta-adrenergic receptor kinase 1 (Homo sapiens) (UniProt P25098). Nature of the experiment: GRK2 binders displacing RNA aptamer, biochemical, validation, human GRK2, bead flow cytometry (AID 488806;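 active = aptamer binding inhibition above 30%, about 3 SD of noise from non-fluorescent compounds; inactive = inhibition at or below 30%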). The following applies: bead-bound GRK2, FAM-aptamer displacement, at 10 µM, stronger effect = higher value.
Beta-adrenergic receptor kinase 1 (Homo sapiens), sequence (P25098 whole entry, looked up): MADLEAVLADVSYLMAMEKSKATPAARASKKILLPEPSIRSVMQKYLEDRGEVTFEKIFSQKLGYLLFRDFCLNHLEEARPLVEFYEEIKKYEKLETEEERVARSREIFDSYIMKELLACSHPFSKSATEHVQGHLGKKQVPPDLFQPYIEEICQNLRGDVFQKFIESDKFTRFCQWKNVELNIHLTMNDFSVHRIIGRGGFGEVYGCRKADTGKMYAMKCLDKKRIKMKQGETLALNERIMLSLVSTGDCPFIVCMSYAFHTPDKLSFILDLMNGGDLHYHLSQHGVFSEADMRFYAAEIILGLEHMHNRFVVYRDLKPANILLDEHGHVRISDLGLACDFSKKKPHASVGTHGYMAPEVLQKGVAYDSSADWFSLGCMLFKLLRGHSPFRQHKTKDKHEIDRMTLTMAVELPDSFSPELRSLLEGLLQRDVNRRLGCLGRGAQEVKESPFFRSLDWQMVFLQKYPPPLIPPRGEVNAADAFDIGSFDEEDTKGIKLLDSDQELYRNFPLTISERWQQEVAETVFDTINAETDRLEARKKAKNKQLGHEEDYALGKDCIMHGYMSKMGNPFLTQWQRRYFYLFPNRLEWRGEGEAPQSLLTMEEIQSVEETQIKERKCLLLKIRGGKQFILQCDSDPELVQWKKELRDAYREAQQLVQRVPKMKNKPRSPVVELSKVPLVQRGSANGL
Experiment [10] deals with AP-2 complex subunit beta (Homo sapiens) (UniProt P63010). As to the kind of experiment: beta-arrestin/AP2 interaction blockers – biochemical, validation set, GST-AP2 beads, flow cytometry, pilot screen (AID 504541;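 active = inhibition above 54%, about 3 SD of non-fluorescent compounds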;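 note: AP2 carries R879A mutation and is captured from E. coli lysate; bead-bound FITC arrestin peptide fluorescence measuring arrestin peptide binding to AP2; 0% = DMSO wells and 100% = excess unlabeled arrestin peptide control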). The conditions noted are these: FITC arrestin peptide, at 10 µM, stronger effect = higher value, AP2 beta2 appendage fragment, R879A mutant.
AP-2 complex subunit beta (Homo sapiens), sequence (P63010 whole entry, looked up, the tested form may be a part, one chain of several): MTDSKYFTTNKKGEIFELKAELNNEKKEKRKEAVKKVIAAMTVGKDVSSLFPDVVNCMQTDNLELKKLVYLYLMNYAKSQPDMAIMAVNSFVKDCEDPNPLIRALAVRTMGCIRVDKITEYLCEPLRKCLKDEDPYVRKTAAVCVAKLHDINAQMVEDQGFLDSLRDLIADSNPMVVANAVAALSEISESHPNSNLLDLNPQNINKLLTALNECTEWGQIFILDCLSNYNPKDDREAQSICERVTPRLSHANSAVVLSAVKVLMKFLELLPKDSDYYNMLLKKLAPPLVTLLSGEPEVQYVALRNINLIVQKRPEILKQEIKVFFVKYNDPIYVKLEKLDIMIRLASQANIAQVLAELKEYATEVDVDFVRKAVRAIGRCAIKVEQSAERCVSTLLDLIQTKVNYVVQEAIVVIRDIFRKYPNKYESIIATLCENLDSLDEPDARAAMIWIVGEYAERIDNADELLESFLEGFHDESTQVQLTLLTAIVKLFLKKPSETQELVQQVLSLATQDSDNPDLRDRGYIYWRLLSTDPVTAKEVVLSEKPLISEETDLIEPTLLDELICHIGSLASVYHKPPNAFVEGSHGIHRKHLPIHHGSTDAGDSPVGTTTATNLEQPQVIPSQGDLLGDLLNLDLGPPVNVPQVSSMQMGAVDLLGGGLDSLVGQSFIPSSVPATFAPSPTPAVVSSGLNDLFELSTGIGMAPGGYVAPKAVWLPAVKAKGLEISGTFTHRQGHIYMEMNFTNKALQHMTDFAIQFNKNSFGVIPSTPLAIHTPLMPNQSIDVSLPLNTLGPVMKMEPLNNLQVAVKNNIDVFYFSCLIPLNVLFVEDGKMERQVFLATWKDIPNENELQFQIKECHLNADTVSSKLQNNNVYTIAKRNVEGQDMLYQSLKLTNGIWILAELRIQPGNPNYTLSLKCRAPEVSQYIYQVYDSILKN
The nature of experiment [11]: cytosolic pH regulators acting via V-ATPase – S. cerevisiae, pHLuorin, HTS validation (AID 504600; in the data active = response above about 15%;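 note: plate controls were DMSO for no effect and reference compound for full effect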). The following applies: V-ATPase proton transport, at 10 µM, stronger effect = higher value.
Experiment [12] relates to anti-desmoglein-3 scFv antibody binding to human DSG3. Nature of the experiment: blockers of pathogenic pemphigus antibody–desmoglein-3 binding – biochemical, validation compound set, bead-based, flow cytometry, pilot screen (AID 588368;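 active = binding below the plate cutoff, the plate median minus 3 SD, with a reading above zero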;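 note: signal is the median channel fluorescence of bead-bound GFP antibody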). The following applies: Protein G beads, DSG3-Fc, scFv-GFP binding, at 10 µM, stronger effect = lower value.
Experiment [13] can be described thus: Nile Red efflux blockade in pump-expressing yeast – validation compound set, multiplex, phenotypic, pilot screen (AID 588506;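 active = efflux inhibition above 0.42, the validation set average plus 4 SD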;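 note: Nile Red retained in cells so higher fluorescence means more efflux inhibition; 0 = negative control wells and 1 = enniatin B 25 µM full block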). The conditions noted are these: S. cerevisiae pump-expressing triplex, Nile Red efflux flow cytometry; at 10 µM; stronger effect = higher value; the pumps come from Candida albicans.
Experiment [14] deals with ATP-binding cassette sub-family B member 6 (Homo sapiens) (UniProt Q9NP58). Nature of the experiment: blockers of ABCB6-driven porphyrin uptake – K562-ABCB6 cells, flow cytometry, validation set, pilot screen (AID 588550;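 active = inhibition above the screen-wide mean plus 3 SD, about 51%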;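 note: 0% = DMSO wells and 100% = benzethonium chloride 70 µM positive control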). The conditions noted are these: K562-ABCB6 porphyrin accumulation, 1 h, at 10 µM, stronger effect = higher value.
ATP-binding cassette sub-family B member 6 (Homo sapiens), sequence (Q9NP58 whole entry, looked up): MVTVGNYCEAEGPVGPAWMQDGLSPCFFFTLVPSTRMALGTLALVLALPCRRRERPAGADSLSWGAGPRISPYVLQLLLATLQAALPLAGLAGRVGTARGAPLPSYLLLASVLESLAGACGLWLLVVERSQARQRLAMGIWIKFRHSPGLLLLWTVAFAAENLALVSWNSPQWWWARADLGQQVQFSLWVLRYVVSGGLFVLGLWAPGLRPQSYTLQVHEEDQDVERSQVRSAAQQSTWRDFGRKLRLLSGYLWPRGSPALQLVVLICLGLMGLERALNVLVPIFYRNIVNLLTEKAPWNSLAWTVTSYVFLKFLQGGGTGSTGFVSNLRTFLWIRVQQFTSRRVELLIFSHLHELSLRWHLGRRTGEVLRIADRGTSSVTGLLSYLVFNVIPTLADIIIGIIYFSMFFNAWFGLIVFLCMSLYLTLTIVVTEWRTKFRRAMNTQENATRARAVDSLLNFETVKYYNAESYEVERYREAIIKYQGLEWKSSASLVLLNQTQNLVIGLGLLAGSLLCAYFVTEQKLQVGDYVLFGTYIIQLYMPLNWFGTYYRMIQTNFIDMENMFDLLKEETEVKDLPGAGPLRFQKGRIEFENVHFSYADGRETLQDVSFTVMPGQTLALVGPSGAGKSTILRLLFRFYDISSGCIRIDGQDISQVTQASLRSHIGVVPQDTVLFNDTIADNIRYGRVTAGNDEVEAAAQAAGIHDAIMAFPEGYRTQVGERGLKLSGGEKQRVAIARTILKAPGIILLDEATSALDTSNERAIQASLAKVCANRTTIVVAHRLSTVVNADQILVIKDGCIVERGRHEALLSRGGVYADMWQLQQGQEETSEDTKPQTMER
Experiment [15] is described as follows: AML differentiation inducers, ER-HoxA9 marrow cells – cell-based, GFP/MAC1 double positive, flow cytometry, validation set, primary screen (AID 588685).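 Note: compound exposure lasts four days before antibody staining and flow analysis; 0% = DMSO wells and 100% = 5 µM fulvestrant positive control.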 The conditions noted are these: stronger effect = higher value, normalized: vehicle 0, fulvestrant 100.

Molecules are shown by their SMILES. Records with an inconclusive call do not appear. Activity calls are given as the source filed them.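 Rule for the calls, unless noted: active = differentiation response of at least 50%, scaled between solvent and reference control, from cells with both markers; inactive = the rest.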

Integrin beta-1 (Homo sapiens) + Integrin alpha-4 (Homo sapiens), sequence (P05556 whole entry, looked up): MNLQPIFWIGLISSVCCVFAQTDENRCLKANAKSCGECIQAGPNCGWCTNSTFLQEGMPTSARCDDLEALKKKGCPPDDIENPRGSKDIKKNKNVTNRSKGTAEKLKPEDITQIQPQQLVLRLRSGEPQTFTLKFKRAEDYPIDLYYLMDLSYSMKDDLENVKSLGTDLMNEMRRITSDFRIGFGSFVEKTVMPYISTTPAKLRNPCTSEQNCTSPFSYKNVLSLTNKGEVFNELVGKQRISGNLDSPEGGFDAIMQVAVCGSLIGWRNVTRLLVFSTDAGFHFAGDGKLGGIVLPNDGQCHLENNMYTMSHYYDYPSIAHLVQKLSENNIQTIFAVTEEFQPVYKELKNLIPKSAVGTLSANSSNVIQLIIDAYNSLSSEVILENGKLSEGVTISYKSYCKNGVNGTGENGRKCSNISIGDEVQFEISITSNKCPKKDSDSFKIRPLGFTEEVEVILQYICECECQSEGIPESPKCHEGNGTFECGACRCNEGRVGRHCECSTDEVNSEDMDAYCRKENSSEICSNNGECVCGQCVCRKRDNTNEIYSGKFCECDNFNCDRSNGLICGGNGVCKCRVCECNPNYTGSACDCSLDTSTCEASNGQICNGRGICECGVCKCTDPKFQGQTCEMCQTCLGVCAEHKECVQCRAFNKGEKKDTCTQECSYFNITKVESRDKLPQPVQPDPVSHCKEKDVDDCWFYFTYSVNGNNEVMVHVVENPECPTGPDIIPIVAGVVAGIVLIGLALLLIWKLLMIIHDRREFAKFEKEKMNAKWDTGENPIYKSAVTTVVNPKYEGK
Integrin beta-1 (Homo sapiens) + Integrin alpha-4 (Homo sapiens), sequence (P13612 whole entry, looked up): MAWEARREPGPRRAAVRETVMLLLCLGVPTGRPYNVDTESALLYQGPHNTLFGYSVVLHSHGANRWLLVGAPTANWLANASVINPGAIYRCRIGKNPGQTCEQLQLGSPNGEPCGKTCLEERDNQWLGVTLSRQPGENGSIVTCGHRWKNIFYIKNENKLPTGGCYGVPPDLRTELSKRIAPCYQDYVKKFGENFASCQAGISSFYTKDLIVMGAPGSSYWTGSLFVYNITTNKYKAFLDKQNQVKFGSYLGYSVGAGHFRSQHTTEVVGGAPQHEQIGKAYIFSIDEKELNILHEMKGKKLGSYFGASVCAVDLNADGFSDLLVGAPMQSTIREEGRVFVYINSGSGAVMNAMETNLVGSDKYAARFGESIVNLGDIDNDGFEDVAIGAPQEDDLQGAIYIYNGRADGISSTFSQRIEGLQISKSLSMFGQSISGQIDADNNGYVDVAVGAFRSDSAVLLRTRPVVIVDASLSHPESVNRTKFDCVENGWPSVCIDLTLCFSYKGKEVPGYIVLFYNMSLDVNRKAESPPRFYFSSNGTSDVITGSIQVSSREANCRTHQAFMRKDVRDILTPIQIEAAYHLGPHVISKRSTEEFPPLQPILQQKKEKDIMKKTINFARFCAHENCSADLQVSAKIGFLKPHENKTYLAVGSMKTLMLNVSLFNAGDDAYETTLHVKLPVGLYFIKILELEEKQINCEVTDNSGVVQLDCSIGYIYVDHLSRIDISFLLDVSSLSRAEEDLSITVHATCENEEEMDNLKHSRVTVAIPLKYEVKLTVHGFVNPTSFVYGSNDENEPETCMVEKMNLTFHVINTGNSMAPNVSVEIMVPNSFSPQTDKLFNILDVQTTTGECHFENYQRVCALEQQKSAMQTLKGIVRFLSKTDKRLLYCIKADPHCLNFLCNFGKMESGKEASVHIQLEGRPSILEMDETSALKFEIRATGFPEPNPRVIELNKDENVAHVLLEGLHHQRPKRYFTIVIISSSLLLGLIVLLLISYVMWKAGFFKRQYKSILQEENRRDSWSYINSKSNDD

In the case of `O=C(O)c1cc(-c2ccc3c(c2)OCO3)nc2ccc(Br)cc12`, in experiment [1], the percent of DMSO control GFP was 100% (inactive). Further, the values for the GFP response vs DMSO in experiment [2] and in experiment [4] were 97.9% (inactive) and 127% (inactive), respectively. Besides, the percent response of DMSO control in experiment [3] is 82.2% (inactive). In addition, the GFP response, % of DMSO in [5] is 88.9% (inactive). Also, in experiment [6], the double positive events was determined as 67%. Moreover, the vesicle binding response in experiment [6] is 182% (inactive). Further, the values for the inhibition in experiment [7], in experiment [10] and in [14] were -7.7% (inactive), 12% (inactive) and 8% (inactive), respectively. Besides, in experiment [8], the superoxide response (% of plate) is 108% (inactive). The aptamer binding inhibition in experiment [9] was -3% (inactive). Further, the response in experiment [11] is -4.89% (inactive). Besides, in experiment [12], the binding (% of control) is 105% (inactive). In experiment [13], the efflux inhibition (fraction of control) was 0.18 (inactive). For the same compound, in experiment [15], the differentiation response was 41.8% (inactive).

`COc1ccc(CCNC(=O)C(=O)Nc2ccc3c(c2)OCO3)cc1OC`: the percent of DMSO control GFP in experiment [1] is 104% (inactive). Moreover, the GFP response vs DMSO in [2] is 104% (inactive); in [4], 101% (inactive). For the same compound, the percent response of DMSO control in [3] is 107% (inactive). Further, the GFP response, % of DMSO in [5] is 101% (inactive). The compound further gave a double positive events in experiment [6] of 65.2%. In addition, the vesicle binding response in [6] was 220% (inactive). In addition, the inhibition – broadly, the drop in the measured response relative to a control, in per cent – in experiment [7] was -4.9% (inactive); in experiment [10] it was -11.2% (inactive); in experiment [14], 10% (inactive). Also, the superoxide response (% of plate) in experiment [8] was 96.1% (inactive). For the same compound, in experiment [9], the aptamer binding inhibition was 5% (inactive). For the same compound, the response in experiment [11] was 6.72% (inactive). For the same compound, in [12], the binding (% of control) is 94.1% (inactive). For the same compound, the efflux inhibition (fraction of control) in experiment [13] was -0.16 (inactive). In [15], the differentiation response was -1.82% (inactive).

As for `COc1ccc2[nH]cc(C(=O)CCl)c2c1`, the percent of DMSO control GFP in experiment [1] was 103% (inactive). In addition, the GFP response vs DMSO in [2] is 98.9% (inactive); in [4], 100% (inactive). The percent response of DMSO control in experiment [3] is 102% (inactive). The GFP response, % of DMSO in experiment [5] was 102% (inactive). Besides, the double positive events in experiment [6] is 64.8%. Moreover, the vesicle binding response in experiment [6] is 172% (inactive). Besides, the inhibition was -3.04% (inactive) in experiment [7], 24.1% (inactive) in experiment [10] and 3% (inactive) in experiment [14]. Also, the superoxide response (% of plate) in experiment [8] is 101% (inactive). Besides, in experiment [9], the aptamer binding inhibition is 4% (inactive). Also, the response in experiment [11] is -6.9% (inactive). Moreover, in experiment [12], the binding (% of control) was 98.2% (inactive). Moreover, in experiment [13], the efflux inhibition (fraction of control) is -0.01 (inactive). Besides, the differentiation response in experiment [15] was 0% (inactive).

As to `O=C(c1ccc(-c2ccccc2)c(F)c1)C1CCCN(C(=O)c2cncs2)C1` (stereo not given), the percent of DMSO control GFP in [1] was 100% (inactive). Moreover, the GFP response vs DMSO was 103% (inactive) in [2] and 108% (inactive) in experiment [4]. Besides, the percent response of DMSO control in experiment [3] is 95.9% (inactive). Besides, the GFP response, % of DMSO in experiment [5] was 91.8% (inactive). The double positive events in experiment [6] was determined as 49.8%. The vesicle binding response in [6] was 157% (inactive). In addition, the figures for the inhibition in [7], in [10] and in experiment [14] were 11.9% (inactive), -11% (inactive) and 9% (inactive), respectively. In addition, the superoxide response (% of plate) in experiment [8] was 132% (inactive). The aptamer binding inhibition in experiment [9] was 7% (inactive). In addition, the response in experiment [11] was 13.7% (inactive). Besides, the binding (% of control) in experiment [12] was 101% (inactive). Also, the efflux inhibition (fraction of control) in [13] is -0.47 (inactive). Further, the differentiation response in experiment [15] was -14.7% (inactive).

On to `C[C@@H]1C[C@H]2[C@@H]3CCC4=CC(=O)C=C[C@]4(C)[C@@]3(F)[C@@H](O)C[C@]2(C)[C@@]1(O)C(=O)COP(=O)(O)O`, for which the percent of DMSO control GFP in experiment [1] is 104% (inactive). The GFP response vs DMSO is 98.9% (inactive) in experiment [2] and 83.3% (inactive) in [4]. Moreover, the percent response of DMSO control in [3] is 101% (inactive). The GFP response, % of DMSO in experiment [5] was 93% (inactive). The compound further came in with a double positive events in experiment [6] of 53.3%. In addition, the vesicle binding response in [6] was 126% (inactive). In addition, the inhibition in experiment [7] was 20.3% (inactive); in [10] it was -3.37% (inactive); in [14], 10% (inactive). Also, the superoxide response (% of plate) in [8] was 106% (inactive). Besides, the aptamer binding inhibition in experiment [9] was 2% (inactive). In addition, the response in experiment [11] was 4.69% (inactive). Further, the binding (% of control) in experiment [12] was 96.9% (inactive). The efflux inhibition (fraction of control) in [13] is -0.09 (inactive). In addition, the differentiation response in experiment [15] is -13.1% (inactive).
